According to the supplement of paper PMC11001985:
Values without a mark were called inactive.

Each target was assayed with C#CCNC(=O)CCSSCCC(=O)NCCc1ccc(C=O)c(C=O)c1 (assay: lysine labeling ratio R10:1 (500 µM / 50 µM probe), SILAC-ABPP in living cells; higher = lower intrinsic lysine reactivity toward the probe, active = 2 or less). Conditions: HeLa; probe concentrations 500 vs 50 µM.
Outline: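 Measurements came from LC-MS/MS on a TIMS-TOF Pro of mixed SILAC light and heavy HeLa lysates after click to biotin-azide, trypsin digestion, neutravidin capture, DTT release and alkylation. Before lysis, the living cells sat in PBS at room temperature with 50 µM or 500 µM of an alkyne-tagged, disulfide-linked lysine probe, and labels were swapped forward and reverse. R per lysine is the median across both swap directions of the filtered median high-probe/low-probe MS1 peptide ratio. The cap is 20.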

Chain of UniProt Q15149 (Q15149 whole entry): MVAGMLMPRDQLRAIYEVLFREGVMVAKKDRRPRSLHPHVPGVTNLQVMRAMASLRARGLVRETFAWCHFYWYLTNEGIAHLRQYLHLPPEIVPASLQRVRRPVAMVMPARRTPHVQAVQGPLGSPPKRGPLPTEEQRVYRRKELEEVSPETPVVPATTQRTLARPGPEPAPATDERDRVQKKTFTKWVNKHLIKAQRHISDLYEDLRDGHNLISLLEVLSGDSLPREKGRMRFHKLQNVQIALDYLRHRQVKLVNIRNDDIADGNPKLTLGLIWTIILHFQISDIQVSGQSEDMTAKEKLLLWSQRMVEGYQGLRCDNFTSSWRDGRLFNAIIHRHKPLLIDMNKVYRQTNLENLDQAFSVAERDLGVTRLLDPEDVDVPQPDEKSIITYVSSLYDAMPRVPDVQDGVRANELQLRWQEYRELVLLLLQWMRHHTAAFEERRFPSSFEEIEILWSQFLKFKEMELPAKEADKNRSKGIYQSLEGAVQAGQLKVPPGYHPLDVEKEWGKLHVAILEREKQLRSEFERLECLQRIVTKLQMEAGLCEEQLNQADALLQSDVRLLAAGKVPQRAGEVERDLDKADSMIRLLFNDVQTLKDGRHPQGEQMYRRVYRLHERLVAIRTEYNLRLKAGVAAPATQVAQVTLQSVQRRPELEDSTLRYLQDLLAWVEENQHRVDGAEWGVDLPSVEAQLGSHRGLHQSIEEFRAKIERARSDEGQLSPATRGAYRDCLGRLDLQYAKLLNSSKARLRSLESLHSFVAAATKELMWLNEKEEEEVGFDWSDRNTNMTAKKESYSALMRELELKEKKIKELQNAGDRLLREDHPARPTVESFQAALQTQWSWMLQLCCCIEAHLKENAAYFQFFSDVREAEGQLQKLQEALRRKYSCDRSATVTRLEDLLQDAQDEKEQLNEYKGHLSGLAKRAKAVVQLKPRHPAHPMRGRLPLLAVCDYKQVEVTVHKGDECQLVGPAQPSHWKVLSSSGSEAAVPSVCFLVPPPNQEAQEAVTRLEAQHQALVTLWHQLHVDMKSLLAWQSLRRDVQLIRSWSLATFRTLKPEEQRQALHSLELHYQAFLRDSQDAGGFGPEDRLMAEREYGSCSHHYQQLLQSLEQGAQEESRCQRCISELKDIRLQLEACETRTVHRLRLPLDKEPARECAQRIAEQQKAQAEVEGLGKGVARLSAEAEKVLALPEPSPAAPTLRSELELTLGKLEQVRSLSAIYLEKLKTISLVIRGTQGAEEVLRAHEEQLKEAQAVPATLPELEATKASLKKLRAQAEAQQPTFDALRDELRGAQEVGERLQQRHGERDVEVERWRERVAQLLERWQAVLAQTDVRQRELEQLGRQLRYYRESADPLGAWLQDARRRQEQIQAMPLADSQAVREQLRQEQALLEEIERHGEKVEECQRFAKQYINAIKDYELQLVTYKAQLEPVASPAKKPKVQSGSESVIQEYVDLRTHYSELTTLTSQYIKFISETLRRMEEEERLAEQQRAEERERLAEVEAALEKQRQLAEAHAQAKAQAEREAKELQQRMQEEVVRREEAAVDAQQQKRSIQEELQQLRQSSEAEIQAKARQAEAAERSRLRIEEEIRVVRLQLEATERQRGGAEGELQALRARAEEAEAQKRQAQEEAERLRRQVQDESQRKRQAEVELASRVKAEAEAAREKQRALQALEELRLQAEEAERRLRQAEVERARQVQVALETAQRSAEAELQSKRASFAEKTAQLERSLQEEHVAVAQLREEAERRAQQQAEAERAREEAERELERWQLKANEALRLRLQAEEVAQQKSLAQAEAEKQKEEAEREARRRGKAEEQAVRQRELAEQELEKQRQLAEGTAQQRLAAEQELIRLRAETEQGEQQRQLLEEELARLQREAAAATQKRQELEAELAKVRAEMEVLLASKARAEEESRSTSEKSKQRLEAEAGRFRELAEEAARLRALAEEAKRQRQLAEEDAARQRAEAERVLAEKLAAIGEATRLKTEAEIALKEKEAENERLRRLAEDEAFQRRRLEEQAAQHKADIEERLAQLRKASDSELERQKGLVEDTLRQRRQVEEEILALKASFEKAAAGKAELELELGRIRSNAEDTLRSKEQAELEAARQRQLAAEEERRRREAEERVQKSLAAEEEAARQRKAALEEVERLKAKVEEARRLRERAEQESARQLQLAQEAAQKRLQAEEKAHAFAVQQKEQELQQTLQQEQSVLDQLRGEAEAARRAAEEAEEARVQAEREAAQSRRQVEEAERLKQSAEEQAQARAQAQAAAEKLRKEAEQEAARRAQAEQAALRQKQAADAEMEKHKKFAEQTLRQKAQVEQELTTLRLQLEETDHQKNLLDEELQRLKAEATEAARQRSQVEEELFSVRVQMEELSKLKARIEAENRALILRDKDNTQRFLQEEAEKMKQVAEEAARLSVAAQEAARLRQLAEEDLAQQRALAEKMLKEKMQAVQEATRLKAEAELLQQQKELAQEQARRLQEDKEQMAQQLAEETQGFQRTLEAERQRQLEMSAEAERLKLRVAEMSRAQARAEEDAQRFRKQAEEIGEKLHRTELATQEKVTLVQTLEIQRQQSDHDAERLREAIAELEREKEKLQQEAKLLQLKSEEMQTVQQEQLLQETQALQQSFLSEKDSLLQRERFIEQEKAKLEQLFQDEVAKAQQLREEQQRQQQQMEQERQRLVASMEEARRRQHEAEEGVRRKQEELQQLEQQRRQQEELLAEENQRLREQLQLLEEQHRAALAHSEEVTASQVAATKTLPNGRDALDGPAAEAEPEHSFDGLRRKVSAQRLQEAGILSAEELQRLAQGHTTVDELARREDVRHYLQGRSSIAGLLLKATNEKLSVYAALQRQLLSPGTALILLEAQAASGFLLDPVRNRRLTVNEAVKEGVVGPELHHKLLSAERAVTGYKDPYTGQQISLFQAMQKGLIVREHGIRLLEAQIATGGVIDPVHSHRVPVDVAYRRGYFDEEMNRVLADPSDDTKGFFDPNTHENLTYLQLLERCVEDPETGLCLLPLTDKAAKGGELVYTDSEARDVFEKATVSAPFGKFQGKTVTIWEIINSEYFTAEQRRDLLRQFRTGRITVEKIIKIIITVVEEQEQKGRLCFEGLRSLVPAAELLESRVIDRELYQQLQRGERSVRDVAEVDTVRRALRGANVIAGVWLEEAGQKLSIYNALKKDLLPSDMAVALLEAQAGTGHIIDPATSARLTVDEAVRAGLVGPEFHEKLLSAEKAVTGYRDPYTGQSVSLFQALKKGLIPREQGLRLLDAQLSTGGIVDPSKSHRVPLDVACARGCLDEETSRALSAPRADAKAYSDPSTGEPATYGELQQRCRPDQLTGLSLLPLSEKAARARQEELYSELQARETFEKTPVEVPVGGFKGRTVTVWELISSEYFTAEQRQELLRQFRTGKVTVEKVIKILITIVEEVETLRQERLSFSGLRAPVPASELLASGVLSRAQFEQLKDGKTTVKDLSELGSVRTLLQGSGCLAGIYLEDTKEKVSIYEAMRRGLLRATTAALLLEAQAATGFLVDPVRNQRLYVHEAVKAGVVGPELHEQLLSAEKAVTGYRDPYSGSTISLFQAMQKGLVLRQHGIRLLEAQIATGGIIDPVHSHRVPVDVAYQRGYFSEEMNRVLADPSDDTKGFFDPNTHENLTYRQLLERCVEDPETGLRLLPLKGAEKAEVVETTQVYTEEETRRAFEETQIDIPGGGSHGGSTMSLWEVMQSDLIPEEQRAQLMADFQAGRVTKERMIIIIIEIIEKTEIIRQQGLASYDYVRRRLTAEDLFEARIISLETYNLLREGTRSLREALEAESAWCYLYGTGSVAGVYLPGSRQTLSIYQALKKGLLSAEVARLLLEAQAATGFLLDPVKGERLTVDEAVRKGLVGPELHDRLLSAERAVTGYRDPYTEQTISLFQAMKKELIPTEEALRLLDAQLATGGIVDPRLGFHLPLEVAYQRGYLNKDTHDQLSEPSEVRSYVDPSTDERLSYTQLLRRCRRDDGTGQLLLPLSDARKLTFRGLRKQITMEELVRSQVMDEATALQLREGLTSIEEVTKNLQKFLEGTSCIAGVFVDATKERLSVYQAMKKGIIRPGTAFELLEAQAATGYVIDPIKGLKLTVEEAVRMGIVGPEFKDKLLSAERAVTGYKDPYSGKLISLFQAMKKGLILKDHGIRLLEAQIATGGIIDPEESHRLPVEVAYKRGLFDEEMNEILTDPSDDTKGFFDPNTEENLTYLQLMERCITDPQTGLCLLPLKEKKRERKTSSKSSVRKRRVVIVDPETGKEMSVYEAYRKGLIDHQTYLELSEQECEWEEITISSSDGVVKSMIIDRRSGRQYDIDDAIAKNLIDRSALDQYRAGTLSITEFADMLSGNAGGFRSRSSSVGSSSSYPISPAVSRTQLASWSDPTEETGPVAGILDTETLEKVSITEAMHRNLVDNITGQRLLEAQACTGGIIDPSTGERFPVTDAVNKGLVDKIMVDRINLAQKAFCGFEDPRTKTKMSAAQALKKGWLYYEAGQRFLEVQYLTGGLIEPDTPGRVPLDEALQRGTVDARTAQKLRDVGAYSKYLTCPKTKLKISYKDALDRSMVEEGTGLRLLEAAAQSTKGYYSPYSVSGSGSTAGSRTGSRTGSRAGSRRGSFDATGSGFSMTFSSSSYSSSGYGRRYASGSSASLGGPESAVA
Chain of UniProt Q15084 (Q15084 whole entry): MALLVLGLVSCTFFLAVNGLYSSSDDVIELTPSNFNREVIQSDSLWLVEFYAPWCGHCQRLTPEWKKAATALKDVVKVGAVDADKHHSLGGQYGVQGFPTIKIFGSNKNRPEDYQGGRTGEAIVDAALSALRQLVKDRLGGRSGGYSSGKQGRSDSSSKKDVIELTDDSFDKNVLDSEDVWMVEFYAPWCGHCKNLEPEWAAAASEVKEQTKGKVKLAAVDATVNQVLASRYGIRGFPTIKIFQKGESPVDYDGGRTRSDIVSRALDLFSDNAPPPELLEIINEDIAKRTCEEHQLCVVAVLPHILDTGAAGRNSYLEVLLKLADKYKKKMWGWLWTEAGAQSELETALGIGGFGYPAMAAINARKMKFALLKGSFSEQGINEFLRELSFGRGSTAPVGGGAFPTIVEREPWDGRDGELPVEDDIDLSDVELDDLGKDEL

Row | Target | lysine labeling ratio R10:1
1 | UniProt P01893 (lysine site: K210) | 2.51
2 | UniProt P62263 (lysine site: K106) | 5.29
3 | PTPRJ (lysine site: K281) (UniProt Q12913) | 0.907 (active)
4 | PDIA6 (lysine site: K150) (UniProt Q15084) | 4.08
5 | UniProt O60245 (lysine site: K310) | 2.88
6 | IGF2R (lysine site: K1862) (UniProt P11717) | 1.81 (active)
7 | UniProt P48047 (lysine site: K60) | 2.17
8 | PLOD2 (lysine site: K358) (UniProt O00469) | 2.23
9 | FBLN1 (lysine site: K649) (UniProt P23142) | 2.26
10 | RPS19 (lysine site: K77) (UniProt P39019) | 2.89
11 | DSTN (lysine site: K132) (UniProt P60981) | 1.32 (active)
12 | UniProt Q15149 (lysine site: K1908) | 3.91
13 | SPTAN1 (lysine site: K1334) (UniProt Q13813) | 3.63
14 | UniProt Q16363 (lysine site: K1330) | 2.83
15 | HNRNPU (lysine site: K343) (UniProt Q00839) | 3.69
16 | TFRC (lysine site: K205) (UniProt P02786) | 2.81
17 | DDX3X (lysine site: K264) (UniProt O00571) | 1.78 (active)
18 | RAB2A (lysine site: K131) (UniProt P61019) | 1.7 (active)
19 | SDCBP (lysine site: K124) (UniProt O00560) | 1.6 (active)
20 | MYH9 (lysine site: K1246) (UniProt P35579) | 0.944 (active)

Row | Target | lysine labeling ratio R10:1
21 | SDC4 (lysine site: K104) (UniProt P31431) | 3.81
22 | LGALS1 (lysine site: K130) (UniProt P09382) | 2.14
23 | PLXNB2 (lysine site: K1121) (UniProt O15031) | 0.81 (active)
24 | WASF2 (lysine site: K109) (UniProt Q9Y6W5) | 1.24 (active)
25 | UniProt P26639 (lysine site: K549) | 0.996 (active)
26 | HNRNPL (lysine site: K493) (UniProt P14866) | 1.94 (active)
27 | MET (lysine site: K380) (UniProt P08581) | 1.21 (active)
28 | HSPD1 (lysine site: K130) (UniProt P10809) | 4.23
29 | CCT7 (lysine site: K320) (UniProt Q99832) | 2.53
30 | JTB (lysine site: K94) (UniProt O76095) | 5.2
31 | PFN1 (lysine site: K54) (UniProt P07737) | 3.31
32 | UniProt Q15149 (lysine site: K1886) | 1.49 (active)
33 | PARK7 (lysine site: K148) (UniProt Q99497) | 3.31
34 | FOLR1 (lysine site: K62) (UniProt P15328) | 5.42
35 | EEA1 (lysine site: K583) (UniProt Q15075) | 3.77
36 | ANTXR1 (lysine site: K94) (UniProt Q9H6X2) | 2.11
37 | FSCN1 (lysine site: K74) (UniProt Q16658) | 1.36 (active)
38 | KRT18 (lysine site: K187) (UniProt P05783) | 3.47
39 | EFNB2 (lysine site: K83) (UniProt P52799) | 2.34
40 | RPL3 (lysine site: K229) (UniProt P39023) | 1.36 (active)
